# Experimental data published in PubChem BioAssay (EPA / NIEHS).
# Results filed as inconclusive are left out. Calls of active or inactive are those of the source. How the source made its calls, unless noted: active means hit-call score of the fitted dose curve at least 0.9, where 1 is the maximum; inactive means score below 0.9.
# Legend:
# [1] = ACEA_ER_80hr: ACEA Biosciences xCELLigence Real-Time Cell Analysis on Estrogen Receptor Agonism for Proliferation (AID 2282667; active means hit-call score of the fitted dose curve at least 0.9, where 1 is the maximum); conditions: T47D proliferation, impedance (xCELLigence), 80 h
# Summary of the method: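 Real-time impedance growth kinetics of human T-47D breast cells read 80 h after dosing, gain-of-signal fitted relative to DMSO. Compounds: 1:4 serial series, top final concentration 100 uM, n = 2.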
# [2] = APR_HepG2_CellLoss_1hr: Apredica 1-hour HepG2 Assay for Cell Loss (AID 2282668); conditions: high-content imaging;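 further: curves fitted both ways against DMSO so gain or loss of cells counts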
# Summary of the method: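 HepG2 cells were treated for 1 h with compound at 0.39–200 uM, in duplicate, in 0.5% DMSO. After formaldehyde fixation, Hoechst 33342-stained nuclei were imaged on an ArrayScan to count cells. Data were fitted bidirectionally versus DMSO.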
# [3] = APR_HepG2_NuclearSize_1hr: Apredica 1-hour HepG2 Assay for Nuclear Size (AID 2282670); conditions: high-content imaging, actives raise or lower the signal
# Summary of the method: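 HepG2 cells dosed 1 hr with 0.39–200 uM compound (0.5% DMSO), formaldehyde-fixed, Hoechst 33342-stained and imaged at 20x; nuclear diameter from nuclear stain, fitted bidirectionally against DMSO.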
# [4] = APR_HepG2_p53Act_1hr: Apredica 1-hour HepG2 Assay for p53 Activation (AID 2282671); conditions: high-content imaging, actives raise or lower the signal
# Summary of the method: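 HepG2 cells treated 1 h with compound at 0.39–200 uM (10 concentrations, duplicate) in 0.5% DMSO. Formaldehyde-fixed, permeabilised cells immunostained for p53 with Hoechst 33342; high-content imaging, bidirectional fit versus DMSO.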
# [5] = APR_HepG2_MitoMass_1hr: Apredica 1-hour HepG2 Assay for Mitochondrial Mass (AID 2282674); conditions: high-content imaging, actives raise or lower the signal
# Summary of the method: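 HepG2 cells dosed 1 hr with 0.39-200 uM compound (0.5% DMSO), duplicate wells. Mitochondria stained with 250 nM MitoTracker Red CMXRos for 30 min before formaldehyde fixation, imaged at 20x by ArrayScan; bidirectional fit versus DMSO.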
# [6] = APR_HepG2_StressKinase_1hr: Apredica 1-hour HepG2 Assay for Stress Kinase (AID 2282906); conditions: HepG2 stress kinase (phospho-c-Jun) imaging, actives raise or lower the signal
# Summary of the method: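 HepG2 cells dosed 0.39-200 uM (0.5% DMSO) for 1 h, then formaldehyde-fixed. Stress kinase read by phospho-c-Jun immunofluorescence using high-content imaging; bidirectional fit vs DMSO.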
# [7] = APR_HepG2_NuclearSize_24hr: Apredica 24-hour HepG2 Assay for Nuclear Size (AID 2282907); conditions: high-content imaging, actives raise or lower the signal
# Summary of the method: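 HepG2 cells exposed 24 h to compounds at 0.39–200 uM (0.5% DMSO), fixed, Hoechst 33342 stained and imaged at 20x; nuclear diameter measured by automated image analysis, fitted bidirectionally against DMSO controls.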
# [8] = APR_HepG2_CellLoss_24hr: Apredica 24-hour HepG2 Assay for Cell Loss (AID 2282908); conditions: high-content imaging;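 on AC50: fit in both directions so a hit may be cell loss or gain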
# Summary of the method: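 HepG2 cells exposed 24 hr to 0.39–200 uM compound in duplicate at 0.5% v/v final DMSO. Cells fixed in 3.7% formaldehyde and Hoechst 33342-stained. Cell number came from nuclear imaging at 20x. Bidirectional fit versus DMSO.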
# [9] = APR_HepG2_MicrotubuleCSK_24hr: Apredica 24-hour HepG2 Assay for Microtubule CSK Stabilty (AID 2282909); conditions: HepG2 microtubule cytoskeleton imaging, actives raise or lower the signal
# Summary of the method: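 HepG2 cells were treated 24 hr with compound at 0.39–200 uM in duplicate (0.5% DMSO final), then fixed and permeabilized. Alpha-tubulin immunofluorescence was imaged by high-content microscopy, with bidirectional fitting against DMSO and taxol as positive control.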
# [10] = APR_HepG2_MitoticArrest_24hr: Apredica 24-hour HepG2 Assay for Mitotic Arrest (AID 2282910); conditions: high-content imaging, actives raise or lower the signal
# Summary of the method: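 Compounds are dosed onto HepG2 cells across ten concentrations up to 200 uM for 24 hr. Cells are then fixed in 3.7% formaldehyde, permeabilised, and labelled for phospho-histone H3 and nuclei; images are scored by cell cycle analysis and fitted bidirectionally relative to DMSO.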
# [11] = APR_HepG2_MitoMembPot_24hr: Apredica 24-hour HepG2 Assay for Mitochondrial Membrane Potential (AID 2282911); conditions: imaging, actives raise or lower the signal
# Summary of the method: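 Mitochondrial membrane potential imaged via MitoTracker Red CMXRos (250 nM, 30 min pre-fixation) in fixed HepG2 cells with Hoechst nuclear identification. Ten concentrations 0.39–200 uM, 24 h treatment, 0.5% DMSO; CCCP as positive control.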
# [12] = APR_HepG2_MitoMass_24hr: Apredica 24-hour HepG2 Assay for Mitochondrial Mass (AID 2282912); conditions: high-content imaging, actives raise or lower the signal
# Summary of the method: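 HepG2 cells exposed 24 hr to 0.39–200 uM compound, 0.5% v/v DMSO, in duplicate. Stained before fixation with 250 nM MitoTracker Red CMXRos for 30 min, then imaged at 20x with Hoechst nuclei. Fitted in both directions against DMSO.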
# [13] = APR_HepG2_p53Act_24hr: Apredica 24-hour HepG2 Assay for p53 Activation (AID 2282913); conditions: high-content imaging, actives raise or lower the signal;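 further: p53 protein immunofluorescence averaged per cell in HepG2 with Hoechst nuclei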
# Summary of the method: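 Fluorescence imaging of formaldehyde-fixed HepG2 cells labelled for p53 and with Hoechst, 24 h after dosing (0.39–200 uM, duplicate wells, 0.5% v/v DMSO). Signal fitted in both directions relative to DMSO.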
# [14] = APR_HepG2_CellCycleArrest_72hr: Apredica 72-hour HepG2 Assay for Cell Cycle Arrest (AID 2282914); conditions: high-content imaging, actives raise or lower the signal
# Summary of the method: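 Read-out: nuclear DNA content from Hoechst 33342 high-content imaging (20x, six fields/well) after 3.7% formaldehyde fixation, fitted bidirectionally against DMSO. Treatment was 72 h in HepG2, ten concentrations 0.39–200 uM, duplicate, 0.5% DMSO.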
# [15] = APR_HepG2_MicrotubuleCSK_1hr: Apredica 1-hour HepG2 Assay for Microtubule CSK Stabilty (AID 2282669); conditions: HepG2 microtubule cytoskeleton imaging, actives raise or lower the signal
# Summary of the method: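 HepG2 cells exposed 1 h to 0.39–200 uM compound (0.5% DMSO, duplicates), then formaldehyde-fixed, permeabilized and immunostained for alpha-tubulin with Hoechst nuclei. Imaged by ArrayScan high-content analysis; bidirectional fit versus DMSO.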
# [16] = APR_HepG2_MitoMembPot_1hr: Apredica 1-hour HepG2 Assay for Mitochondrial Membrane Potential (AID 2282675); conditions: imaging, actives raise or lower the signal
# Summary of the method: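 HepG2 cells dosed 1 hour with 0.39–200 uM compound in duplicate, 0.5% DMSO final. MitoTracker Red CMXRos (250 nM, 30 min) loaded before formaldehyde fixation; fluorescence quantified by high-content imaging, bidirectional fitting versus DMSO.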
# [17] = APR_HepG2_MitoticArrest_1hr: Apredica 1-hour HepG2 Assay for Mitotic Arrest (AID 2282672); conditions: high-content imaging, actives raise or lower the signal
# Summary of the method: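 HepG2 cells exposed 1 hr to compounds at 0.39–200 uM (0.5% v/v DMSO final), then fixed in 3.7% formaldehyde and immunostained for phospho-histone H3 with Hoechst 33342. Mitotic arrest scored by automated fluorescence imaging, fitted bidirectionally versus DMSO.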
# [18] = APR_HepG2_P-H2AX_1hr: Apredica 1-hour HepG2 Assay for H2AX Phosphorylation (AID 2282673); conditions: high-content imaging, actives raise or lower the signal
# Summary of the method: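 HepG2 dosed 1 hr at 0.39-200 uM (0.5% DMSO final), duplicate. Fixed in 3.7% formaldehyde, Triton permeabilized, immunostained for phospho-histone H2A.x (1:200) with Hoechst 33342; ArrayScan 20x imaging, bidirectional fit vs DMSO.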
# [19] = APR_HepG2_CellCycleArrest_24hr: Apredica 24-hour HepG2 Assay for Cell Cycle Arrest (AID 2282905); conditions: imaging, actives raise or lower the signal;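 further: cell cycle arrest scored as ratio of 2N to 4N nuclear DNA content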
# Summary of the method: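 Compounds at 0.39–200 uM (0.5% DMSO) for 24 h, then fixed and Hoechst 33342 stained. Cell-cycle analysis of nuclear DNA content by high-content imaging, fitted bidirectionally versus DMSO.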
compound,measurement,setting,value
CS(=O)(=O)c1cc(C(F)(F)F)ccc1C(=O)c1cnoc1C1CC1,outcome,[1],inactive
same,outcome,[2],inactive
same,outcome,[3],inactive
same,outcome,[4],inactive
same,outcome,[5],inactive
same,outcome,[6],inactive
same,outcome,[7],inactive
same,outcome,[8],inactive
same,outcome,[9],inactive
same,outcome,[10],inactive
same,outcome,[11],inactive
same,outcome,[12],inactive
same,outcome,[13],inactive
same,outcome,[14],inactive
Cc1ccc(N=CN(C)C=Nc2ccc(C)cc2C)c(C)c1,outcome,[1],inactive
same,outcome,[2],inactive
same,outcome,[3],inactive
same,outcome,[4],inactive
same,outcome,[5],inactive
same,AC50,[6],75.4 µM (active)
same,outcome,[7],inactive
same,AC50,[8],117 µM (active)
same,outcome,[9],inactive
same,outcome,[10],inactive
same,AC50,[11],44.7 µM (active)
same,outcome,[12],inactive
same,outcome,[13],inactive
same,outcome,[14],inactive
CC(C)Nc1nc(Cl)nc(NC(C)C)n1,outcome,[1],inactive
same,outcome,[2],inactive
same,outcome,[15],inactive
same,outcome,[3],inactive
same,outcome,[4],inactive
same,outcome,[5],inactive
same,outcome,[16],inactive
same,outcome,[6],inactive
same,outcome,[7],inactive
same,outcome,[8],inactive
same,outcome,[9],inactive
same,outcome,[10],inactive
same,AC50,[11],110 µM (active)
same,outcome,[12],inactive
same,outcome,[13],inactive
same,outcome,[14],inactive
Nc1cnn(-c2ccccc2)c(=O)c1Cl,outcome,[1],inactive
same,outcome,[2],inactive
same,outcome,[3],inactive
same,outcome,[4],inactive
same,outcome,[17],inactive
same,outcome,[18],inactive
same,outcome,[5],inactive
same,outcome,[16],inactive
same,outcome,[19],inactive
same,outcome,[6],inactive
same,outcome,[7],inactive
same,outcome,[8],inactive
same,outcome,[9],inactive
same,outcome,[10],inactive
same,outcome,[11],inactive
same,outcome,[12],inactive
same,outcome,[13],inactive
same,outcome,[14],inactive
CN/C(=N\[N+](=O)[O-])NCc1cnc(Cl)s1,outcome,[1],inactive
same,outcome,[2],inactive
same,outcome,[3],inactive
same,outcome,[4],inactive
same,outcome,[5],inactive
same,outcome,[16],inactive
same,outcome,[6],inactive
same,outcome,[7],inactive
same,outcome,[8],inactive
same,outcome,[9],inactive
same,outcome,[10],inactive
same,outcome,[11],inactive
same,outcome,[12],inactive
same,outcome,[13],inactive
same,outcome,[14],inactive
CCCCC(O)(Cn1cncn1)c1ccc(Cl)cc1Cl (stereo not given),outcome,[1],inactive
same,outcome,[2],inactive
same,outcome,[15],inactive
same,outcome,[3],inactive
same,outcome,[4],inactive
same,outcome,[5],inactive
same,outcome,[6],inactive
same,outcome,[7],inactive
same,AC50,[8],88 µM (active)
same,AC50,[9],103 µM (active)
same,outcome,[10],inactive
same,outcome,[11],inactive
same,outcome,[12],inactive
same,AC50,[13],105 µM (active)
same,outcome,[14],inactive
N#Cc1c[nH]cc1-c1cccc2c1OC(F)(F)O2,outcome,[1],inactive
same,outcome,[2],inactive
same,outcome,[3],inactive
same,outcome,[4],inactive
same,outcome,[5],inactive
same,outcome,[16],inactive
same,outcome,[6],inactive
same,outcome,[7],inactive
same,AC50,[8],22.4 µM (active)
same,outcome,[9],inactive
same,outcome,[10],inactive
same,AC50,[11],53.6 µM (active)
same,outcome,[12],inactive
same,outcome,[13],inactive
same,AC50,[14],39.8 µM (active)
CCOc1cc(C(C)(C)C)ccc1C1COC(c2c(F)cccc2F)=N1 (stereo not given),outcome,[1],inactive
same,outcome,[2],inactive
same,outcome,[3],inactive
same,outcome,[5],inactive
same,outcome,[19],inactive
same,outcome,[6],inactive
same,outcome,[7],inactive
same,outcome,[8],inactive
same,outcome,[9],inactive
same,outcome,[10],inactive
same,AC50,[11],93.3 µM (active)
same,outcome,[12],inactive
same,outcome,[14],inactive
CCOP(=O)(OCC)Oc1nc(Cl)c(Cl)cc1Cl,outcome,[1],inactive
same,outcome,[2],inactive
same,outcome,[3],inactive
same,outcome,[4],inactive
same,outcome,[18],inactive
same,outcome,[5],inactive
same,outcome,[6],inactive
same,outcome,[7],inactive
same,outcome,[8],inactive
same,outcome,[9],inactive
same,outcome,[10],inactive
same,outcome,[11],inactive
same,outcome,[12],inactive
same,outcome,[13],inactive
same,outcome,[14],inactive
